Source: PubChem BioAssay AID800 (PCMD, 2007)
Out of some 220,000 compounds screened, about 650 (0.3%) were called active. The sample holds actives, similar compounds and a random draw of the others, so the mix is not that of the screen. Cut-off read from the data, not from the text of the source: active = inhibition above about 40%; inactive = the rest.

Target: Coagulation factor XII (Homo sapiens) (UniProt P00748)
Assay: coagulation factor XIIa activity inhibition – biochemical, 1536-well, primary screen (AID 800);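 note: 0% = enzyme with no compound and 100% = blank without enzyme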
Conditions: purified FXIIa, Boc-QGR-AMC fluorogenic substrate, 2 h; at 5 µM; hits give high values

Chain of Coagulation factor XII (Homo sapiens) (P00748 20-372 limits assumed): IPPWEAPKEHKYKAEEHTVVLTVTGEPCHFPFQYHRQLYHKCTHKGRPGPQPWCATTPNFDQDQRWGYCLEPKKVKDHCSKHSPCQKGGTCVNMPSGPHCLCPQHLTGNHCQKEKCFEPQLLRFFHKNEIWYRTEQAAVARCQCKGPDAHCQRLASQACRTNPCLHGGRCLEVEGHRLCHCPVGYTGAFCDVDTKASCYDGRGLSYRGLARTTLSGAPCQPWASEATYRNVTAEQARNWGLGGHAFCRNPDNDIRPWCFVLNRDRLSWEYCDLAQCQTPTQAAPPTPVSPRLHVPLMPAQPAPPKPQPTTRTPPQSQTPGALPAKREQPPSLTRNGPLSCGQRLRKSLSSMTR
Chain of Coagulation factor XII (Homo sapiens) (P00748 373-615 limits assumed): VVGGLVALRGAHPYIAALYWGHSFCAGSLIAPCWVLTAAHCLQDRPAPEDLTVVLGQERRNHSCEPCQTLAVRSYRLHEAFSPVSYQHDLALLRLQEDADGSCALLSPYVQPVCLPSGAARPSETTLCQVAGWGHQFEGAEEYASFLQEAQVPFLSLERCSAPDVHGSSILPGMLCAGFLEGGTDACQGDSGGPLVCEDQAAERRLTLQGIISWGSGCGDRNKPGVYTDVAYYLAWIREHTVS

Row | SMILES | inhibition
1 | O=C(Nc1cccnc1Oc1ncnc2cc(Cl)ccc12)c1ccc(F)cc1 | 0.47% (inactive)
2 | C=C1CCN([C@H](C(=O)NCc2cc(OC)c(OC)c(OC)c2)C(C)C)S(=O)(=O)c2ccccc21 | 4.35% (inactive)
3 | COc1ccc2c(c1)c1ncn(Cc3ccccn3)c(=O)c1n2C | -1.96% (inactive)
4 | O=C(NNS(=O)(=O)c1ccccc1C(F)(F)F)c1cc2ncc(C(F)(F)F)cc2s1 | 9.81% (inactive)
5 | CC(C)(C)C(=O)NNC(=O)c1ccc(Oc2cc(Cl)cc(Cl)c2)o1 | 8.39% (inactive)
6 | COC(=O)c1cc(S(=O)(=O)N2CCC(C(N)=O)CC2)oc1C | 1.7% (inactive)
7 | COC(=O)[C@H](Cc1ccccc1)NC(=O)Nc1ccc(OC)cc1 | 4.58% (inactive)
8 | CCOCCn1c(-c2ccccc2)nc2ccccc21 | 9.94% (inactive)
9 | CCOC(=O)COc1nc(C)cc(C(F)(F)F)c1C#N | -0.55% (inactive)
10 | CCc1ccc2nc(Nc3ncc(C(C)=O)c(C)n3)nc(C)c2c1 | 6.31% (inactive)
11 | C/C=N/N(c1ccccc1)c1ccccc1 | 4.81% (inactive)
12 | CCOC(=O)c1c(C)oc(C)c(C(=O)OCC)c1=O | 8.51% (inactive)
13 | COc1ccc(CNC(=O)C2CC(c3ccc(C(F)(F)F)cc3)=NO2)cc1 (configuration not stated) | 7.68% (inactive)
14 | COc1ccc(Cl)cc1S(=O)(=O)N1CCC(O)(c2ccc(Cl)cc2)CC1 | 3.43% (inactive)
15 | NC(=O)CC(NC(=O)Cc1cccc2ccccc12)c1ccc(NCc2cc(F)ccc2F)c([N+](=O)[O-])c1 (configuration not stated) | 3.78% (inactive)
16 | Cc1ccc(NNC(=O)C2CCC2)cc1C | 10.5% (inactive)
17 | COC(=O)c1ccc(Oc2nc(Nc3ccc(F)cc3)nc(N3CCCC3)n2)cc1 | -2.89% (inactive)
18 | CC(C)=CCC/C(C)=C/C(=O)O | 4.62% (inactive)
19 | COP1(=O)C[C@@H](O)[C@@H](O)[C@@H](COCc2ccccc2)O1 (some centres not stated) | 5.94% (inactive)
20 | O=C(COc1ccc(Cl)cc1[N+](=O)[O-])N1CCCCC1 | 2.91% (inactive)
21 | Cc1ccc(SCc2c(C(=O)N/N=C/C3CC=CCC3)nnn2-c2nonc2N)cc1 (configuration not stated) | 9.39% (inactive)
22 | Cc1nc(C(=O)NCc2ccccc2)sc1C1(C)CC(c2cccnc2)=NO1 (configuration not stated) | 6.55% (inactive)
23 | CSc1nc(C)nc(C2CC2)c1C#N | 1.66% (inactive)
24 | Cc1ccc(Nc2c3c(nc4ccccc24)CCC3)cc1 | 9.63% (inactive)
25 | Nc1nnc(SCC(=O)NC2CCCc3ccccc32)s1 (configuration not stated) | -2.74% (inactive)

Row | SMILES | inhibition
26 | O=C(Nc1ccc(F)cc1)c1cc2c(s1)CCCC2 | 8.77% (inactive)
27 | O=C(CS(=O)(=O)c1cn(Cc2ccc(Cl)cc2)c2ccccc12)N1CCOCC1 | 45.4% (active)
28 | Nc1ccccc1Sc1cc(Cl)nnc1Cl | 12.7% (inactive)
29 | CC(C)=CCc1c(O)c(CC=C(C)C)c2occ(-c3ccc(O)cc3)c(=O)c2c1O | 7.17% (inactive)
30 | O=c1cc(CCl)nc2scc(-c3ccccc3)n12 | 6.87% (inactive)
31 | O=C(Cc1ccccc1)Nc1c(Cl)ccc2nsnc12 | 2.05% (inactive)
32 | Cc1ccccc1Nc1c(-c2ccccc2)nc2ncccn12 | 5.54% (inactive)
33 | CCOC(=O)c1c(NC(=S)NC(=O)c2ccco2)sc2c1CCCC2 | 23.9% (inactive)
34 | Cc1nc(Cl)c(C#N)c2c1CCCC2 | 2.37% (inactive)
35 | O=C(N/N=C/c1cccc2cccnc12)[C@H]1C[C@@H]1c1ccccc1 | 8.29% (inactive)
36 | Cc1c(C#N)c2ncn(CC#N)c(=O)c2n1-c1ccccc1 | 7.67% (inactive)
37 | Nc1ccccc1C(=O)NC1CCCCNC1=O (configuration not stated) | 3.81% (inactive)
38 | COc1ccc(CN(Cc2ccc(OC)cc2)C(=O)c2cccs2)cc1 | 45.5% (active)
39 | CC(C)S(=O)(=O)c1csc(NC(=O)Nc2ccc(Cl)cc2)c1Cl | 6.02% (inactive)
40 | COc1cc(OC)c2ccc(=O)oc2c1C(CCN1CCN(c2ccccc2)CC1)c1ccc2c(c1)OCO2 (configuration not stated) | 7.95% (inactive)
41 | O=c1c2ccccc2cnn1Cc1n[nH]c(=S)n1-c1ccccc1F | 4.28% (inactive)
42 | COC(=O)c1c(C)oc(C)c1S(=O)(=O)NCc1ccc(Cl)cc1 | 6.03% (inactive)
43 | COc1ccc(Nc2ncnc3sc(-c4ccccc4)cc23)c(OC)c1 | 4.94% (inactive)
44 | CCCCN1Cc2c(nc3cc(-c4ccccc4)[nH]n3c2=O)C1=O | -5.1% (inactive)
45 | CCCCC1=CC2=CC(=O)C(C)(OC(=O)CC)C(=O)C2=CN1CCCOC(C)C (configuration not stated) | 7.98% (inactive)
46 | CN(Cc1ccccn1)Cc1nc(-c2ccc(Cl)cc2)no1 | 103% (active)
47 | CCOc1cc(CO)ccc1OCC(=O)N1CCCCC1 | 52.6% (active)
48 | C[C@H](NC(=O)c1nc[nH]c1C(=O)N[C@@H](C)C(=O)OC(C)(C)C)C(=O)OC(C)(C)C | 12.4% (inactive)
49 | Cc1nc(N)[nH]c(=O)c1Oc1cccc(C(F)(F)F)c1 | 3.61% (inactive)
50 | Cc1ccc(Nc2nc(N)nc(CSc3nnc(C)s3)n2)cc1 | 4.96% (inactive)

Row | SMILES | inhibition
51 | Cc1ccc(S(=O)(=O)N2CCN(C(=O)COC(=O)c3c(C)noc3C)CC2)c(C)c1 | 7.88% (inactive)
52 | C=CCCN(Cc1ccccc1)S(=O)(=O)c1ccccc1Br | 5.98% (inactive)
53 | COc1cc(NC(=O)c2cncc(-c3ccc(C#N)cc3)c2)cc(C(=O)Nc2cccc(C(F)(F)F)c2)c1 | 3.5% (inactive)
54 | CC(C)(C)C(=O)Nc1c(Br)c(C2CC2)nn1-c1ccccc1 | 6.88% (inactive)
55 | O=C(CN1C(=O)NC2(CCCCCC2)C1=O)NC1CC1 | 0.9% (inactive)
56 | c1ccc(-c2cc(N3CCCCC3)c3ccccc3n2)cc1 | 16% (inactive)
57 | Cc1ccc(/C=C/C(=O)O)cc1S(=O)(=O)N1CCC(Cc2ccccc2)CC1 | 6.76% (inactive)
58 | CC(C)(C)NC(=O)/C(=C/c1cccnc1)NC(=O)c1ccco1 | 15.3% (inactive)
59 | CC(C)c1ccc(NC(=S)NC2CC3C=CC2C3)cc1 (configuration not stated) | 3.63% (inactive)
60 | COC(=O)c1ccc(-c2noc(CN(Cc3ccccn3)CC3CCCO3)n2)cc1 (configuration not stated) | 14.6% (inactive)
61 | Cc1cccc(NC(=O)c2cc(N3C(=O)CCC3=O)ccc2Cl)n1 | 50.5% (active)
62 | CCOc1c(Nc2cccc(Cl)c2)c(=O)c1=O | 8.16% (inactive)
63 | S=c1[nH]nc(-c2cc(-c3ccccc3)n[nH]2)n1/N=C/c1c2ccccc2cc2ccccc12 | 8.1% (inactive)
64 | O=C(NC1CCN(Cc2ccccc2)CC1)c1ccc(Oc2cc(Cl)cc(Cl)c2)o1 | 6.33% (inactive)
65 | COc1ccccc1-c1c(C#N)c(N)nc2c1CCC2 | -2.02% (inactive)
66 | O=C(NNC(=S)NCc1ccccc1)c1ccc(OC(F)F)cc1 | -6.41% (inactive)
67 | CC/C(=N\NC(=S)NC(C)C)c1ccc(OC(F)F)cc1 | 52.2% (active)
68 | O=C(O)C(F)(F)C(NCc1ccccc1)c1ccccc1 (configuration not stated) | 18.5% (inactive)
69 | Nc1nnn(CC(=O)N/N=C/c2ccc(O)cc2)n1 | 16.2% (inactive)
70 | O=C(CN1C(=O)CC(c2ccccc2)=Nc2ccccc21)NC1CCCCC1 | 12.2% (inactive)
71 | CCOC(=O)CC1C(=O)NCCN1c1nc2c(C)cccn2c(=O)c1/C=C1\SC(=S)N(C(C)CC)C1=O (configuration not stated) | 14% (inactive)
72 | CCc1ccc(S(=O)(=O)NCC(O)COc2ccc(OC)cc2)cc1 (configuration not stated) | 6.59% (inactive)
73 | CN(C)C(=O)c1coc2nc3ccccc3nc12 | 7.55% (inactive)
74 | CCN(CC)C(=O)CC(c1ccc2c(c1)OCO2)c1c(OC)cc(OC)c2c(-c3ccccc3)cc(=O)oc12 (configuration not stated) | -2.49% (inactive)
75 | S=c1[nH]nc(-c2cc(-c3ccsc3)n[nH]2)n1-c1ccccc1 | 4.05% (inactive)

Row | SMILES | inhibition
76 | O=C(c1ccc(Cl)cc1)N1N=C(c2ccccn2)CC1(O)C(F)(F)F (configuration not stated) | 8.52% (inactive)
77 | CCOC(=O)c1nnn2c1nc(N1CCN(c3ccccc3)CC1)c1ccccc12 | 5.24% (inactive)
78 | CCCc1c(C(=O)Nc2ccc(F)cc2)cnn1-c1ccccc1 | -0.53% (inactive)
79 | CCNc1nc(Oc2ccc(C(=O)OC)cc2)nc(N2CCOCC2)n1 | 9.71% (inactive)
80 | Cc1nn2c(NCCN(C)C)c3c(nc2c1-c1ccccc1)CCC3 | 10.3% (inactive)
81 | Cc1cc(=O)[nH]c(S)c1C#N | -0.28% (inactive)
82 | Cc1[nH]n(C)c(=O)c1C(=O)c1c(-c2c(Cl)cccc2Cl)noc1C | 2.28% (inactive)
83 | C=C(C)C(=O)O[C@H]1C/C(C)=C\C(=O)/C=C(\C)[C@H](O)[C@@H]2OC(=O)C(=C)[C@@H]21 | 8.34% (inactive)
84 | Cc1ccc(-n2ncc3c2ncn2nc(-c4ccco4)nc32)c(C)c1 | 14.2% (inactive)
85 | NS(=O)(=O)c1ccc(CCNC(=O)NC2CCCCC2)cc1 | 15% (inactive)
86 | COc1ccc(SC[C@H](Cc2ccccc2)N2CCN(CCc3ccccc3)CCC2=O)cc1 | 9.1% (inactive)
87 | Fc1ccc(-c2csc(-c3ccc(C4SCCS4)cc3)n2)cc1F | 7.1% (inactive)
88 | Cc1cccc(NC(=O)c2nc[nH]c2C(=O)NCC(=O)OCc2ccccc2)c1 | 7.76% (inactive)
89 | Cc1ccc(S(=O)(=O)NC(=O)N2CCCN(Cc3ccc(F)cc3)CC2)cc1 | 3.56% (inactive)
90 | CN(C)/C=C/c1c(C#N)c(=O)ncn1Cc1ccccc1 | 53% (active)
91 | FC(F)(F)c1ccnc(Oc2ccc(C3=NCCS3)cc2)c1 | 9.29% (inactive)
92 | O=[N+]([O-])c1cc(Cl)cc(/C=N/NC(=S)Nc2cc(S(=O)(=O)N3CCOCC3)ccc2Cl)c1O | 6.23% (inactive)
93 | O=C(c1ccc(F)cc1)n1c(=S)nc2ccccn21 | 0.92% (inactive)
94 | O=c1[nH]c(CSc2ccccc2)nc2c1oc1ccccc12 | 7.45% (inactive)
95 | Cc1cnc(NC(=O)c2ccccn2)s1 | 7.08% (inactive)
96 | COc1cccc(NC(=O)CS(=O)(=O)c2cn(CC(=O)N3CCOCC3)c3ccccc23)c1 | 2.47% (inactive)
97 | CCc1nnc(NC(=O)CCN(c2ccc(C)cc2)S(=O)(=O)c2ccccc2)s1 | 49.2% (active)
